# Measured values reported in PubChem BioAssay (NCATS).
# Results filed as inconclusive are left out. Where a call stands in place of a potency, no number is given. A number with no mark means an inactive call. Active and inactive are the calls of the source. The call rests on the fitted dose curve; in most records, active means well fitted curve in the direction sought with a large enough effect; inconclusive means small, poorly fitted or top-dose-only effect, or another doubt; inactive means no such curve, though single readings can be large; an effect the other way counts as inactive or inconclusive.
# How the values were obtained:
# [1] = biological target: Calcium and integrin-binding protein 1 (Homo sapiens) (UniProt Q99828); experiment: Primary qHTS for Identification of Calcium Integrin Binding Protein 1 (CIB1) Competitor (AID 1508620);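 further: GST tagged CIB1 binding a fluorescein labelled alphaIIb integrin peptide tracer; top concentration of the series differs between compounds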
# Method in brief: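 CIB1-GST (1 uM final) and compound incubated 15 min at room temperature before adding FITC-alphaIIb peptide tracer (100 nM final). Competition for binding read by fluorescence polarization (ex 480, em 540) after another 15 min at room temperature.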
# [2] = Primary qHTS for inhibitors of nuclear receptor binding SET domain protein 2 (NSD2) in an isogenic RCH-ACV NSD2 p.E1099K mutant (9B) (AID 1645876); further: nearly all actives have a fitted effect of over 70% in size
# [3] = Primary qHTS for inhibitors of nuclear receptor binding SET domain protein 2 (NSD2) in an RCH-ACV wild type WT cells (2C) (AID 1645877); further: nearly all actives have a fitted effect of over 70% in size
# Sequence of Calcium and integrin-binding protein 1 (Homo sapiens) (Q99828 whole entry, looked up): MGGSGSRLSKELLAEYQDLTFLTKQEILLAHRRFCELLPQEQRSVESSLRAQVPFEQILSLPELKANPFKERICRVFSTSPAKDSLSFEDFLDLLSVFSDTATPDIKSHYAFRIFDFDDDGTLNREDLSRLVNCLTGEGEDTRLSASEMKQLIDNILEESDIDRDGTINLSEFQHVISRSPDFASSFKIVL
smiles,measurement,setting,value
C=C1C(=O)O[C@@H]2/C=C(\C)CC/C=C(\C(=O)O[C@@H]3O[C@H](CO)[C@@H](O)[C@H](O)[C@H]3O)CC[C@@H]12,Potency,[1],inactive
same,Potency,[2],inactive
COc1c2c(c(C)c3c1C(=O)OC3)OC1(C)CC(O)C34OC(O)(CCC3(C)C1C2)OC4(C)C (stereo not given),Potency,[1],inactive
same,Potency,[2],inactive
same,Potency,[3],inactive
O=C(O[C@@H]1O[C@H](CO)[C@@H](O)[C@H](O)[C@H]1O)c1ccccc1,Potency,[1],inactive
same,Potency,[2],inactive
same,Potency,[3],inactive
CC(=O)O[C@H]1[C@H](O[C@H]2CC[C@]34C[C@]35CC[C@]3(C)[C@@H]([C@@]6(C)CC[C@@H](C(C)(C)O)O6)[C@@H](O)C[C@@]3(C)[C@@H]5C[C@H](O[C@@H]3O[C@H](CO)[C@@H](O)[C@H](O)[C@H]3O)[C@H]4C2(C)C)OC[C@@H](OC(C)=O)[C@@H]1O,Potency,[1],inactive
same,Potency,[2],inactive
same,Potency,[3],inactive
C=C1CCC2C(C)(C(=O)OC)CCCC2(C)C1CCC1=CCOC1=O (stereo not given),Potency,[1],inactive
same,Potency,[2],inactive
C[C@H]1CC[C@@]2(OC1)O[C@H]1CC3C4CC[C@H]5C[C@@H](O[C@@H]6O[C@H](CO)[C@H](O[C@@H]7O[C@H](CO)[C@@H](O)[C@H](O[C@@H]8OC[C@@H](O)[C@H](O)[C@H]8O)[C@H]7O[C@@H]7O[C@H](CO)[C@@H](O)[C@H](O)[C@H]7O)[C@H](O)[C@H]6O)[C@H](O)C[C@]5(C)C4=CC(=O)[C@]3(C)[C@H]1[C@@H]2C (stereo not given in full),Potency,[1],inactive
same,"activity change, negative = viability loss",[2],-21.3% [at 9.23 µM]
C[C@@H]1O[C@@H](O[C@H]2[C@@H]3C=CO[C@@H](O[C@@H]4O[C@H](CO)[C@@H](O)[C@H](O)[C@H]4O)[C@@H]3[C@@]3(CO)O[C@@H]23)[C@H](OC(=O)/C=C/c2ccc(O)cc2)[C@H](O)[C@H]1O,Potency,[1],inactive
same,Potency,[2],inactive
same,Potency,[3],inactive
C=C1CC[C@@]2(OC1)O[C@H]1CC3C4CC=C5C[C@@H](O[C@@H]6O[C@@H](C)[C@H](O)[C@@H](O)[C@H]6O)C[C@@H](O[C@@H]6O[C@H](C)[C@H](O)[C@H](O)[C@H]6O[C@@H]6O[C@@H](C)[C@H](O)[C@@H](O)[C@H]6O)[C@]5(C)C4CC[C@]3(C)[C@H]1[C@@H]2C (stereo not given in full),Potency,[1],inactive
same,"activity change, negative = viability loss",[2],-22.3% [at 9.23 µM]
CC1(C)CC2C3=CCC4[C@@]5(C)CC[C@H](OC6OCC(O)C(OC7OC(CO)C(O)C(O)C7O)C6O)C(C)(C)C5CC[C@@]4(C)[C@]3(C)C[C@H](O)[C@@]2(CO)[C@H](OC(=O)c2ccccc2)C1 (stereo not given in full),Potency,[1],inactive
same,"activity change, negative = viability loss",[2],-12.4% [at 9.23 µM]
C[C@@H]1O[C@@H](O[C@@H]2[C@@H](O)[C@H](O[C@@H]3[C@@H](O)[C@@H](O)[C@H](O[C@H]4[C@H](OC(=O)[C@]56CCC(C)(C)C[C@H]5C5=CCC7[C@@]8(C)C[C@H](O)[C@H](O[C@@H]9O[C@H](C(=O)O)[C@@H](O)[C@H](O)[C@H]9O)[C@@](C)(CO)C8[C@H](O)C[C@@]7(C)[C@]5(C)C[C@H]6O)O[C@@H](CO)[C@@H]4O)O[C@H]3C)OC[C@H]2O)[C@H](O)[C@H](O)[C@H]1O (stereo not given in full),"activity change, negative = inhibition",[1],0.349% [at 12.4 µM]
same,"activity change, negative = viability loss",[2],-3.74% [at 9.23 µM]
same,"activity change, negative = cell killing",[3],-10.6% [at 9.23 µM]
